Active and inactive are the calls of the source. Unless noted, no rule for the calls is given here.
Legend:
[1] = tested on: XIP peptide (Xip251-270) binding; assay: small-molecule binders of XIP peptide, primary screen, biochemical, small-molecule microarray, fluorescence 635/667 nm, 0.1 µg/mL protein (AID 1182); conditions: fluorescent protein binding, 635 nm, higher = more signal, called active from +8 up or from −8 down
[2] = tested on: XIP peptide (Xip251-270); assay: small-molecule binders of XIP peptide, primary screen, biochemical, small-molecule microarray, fluorescence 635/667 nm, 0.5 µg/mL protein (AID 1183); conditions: small-molecule microarray binding, fluorescence 635 nm; higher = more signal
[3] = Plasmodium falciparum growth inhibition, primary screen, strain 3D7, DAPI fluorescence, 100 nL (AID 1184);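 also: parasites grown inside human red blood cells in medium with human serum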; conditions: P. falciparum 3D7 growth, 3 d, higher = more signal
[4] = target: Homeobox protein Hox-A13 (Mus musculus) (UniProt Q62424); assay: inhibitors of HoxA13-DNA binding, primary screen, biochemical, fluorescence polarization, labeled oligonucleotide (AID 1185); conditions: 15 min, higher = more signal, called active from +8 up or from −8 down
[5] = inhibitors of hydroxyurea-induced Chk1 phosphorylation, primary screen, imaging, HeLa, phospho-Chk1 antibody, percent positive cells (AID 1186); conditions: hydroxyurea-induced phospho-Chk1 immunofluorescence imaging, higher = more signal
[6] = inhibitors of hydroxyurea-induced Chk1 phosphorylation, primary screen, imaging, HeLa, phospho-Chk1 nuclear intensity (AID 1187); conditions: hydroxyurea-induced phospho-Chk1 immunofluorescence imaging, higher = more signal

Chain of Homeobox protein Hox-A13 (Mus musculus) (Q62424 whole entry, looked up): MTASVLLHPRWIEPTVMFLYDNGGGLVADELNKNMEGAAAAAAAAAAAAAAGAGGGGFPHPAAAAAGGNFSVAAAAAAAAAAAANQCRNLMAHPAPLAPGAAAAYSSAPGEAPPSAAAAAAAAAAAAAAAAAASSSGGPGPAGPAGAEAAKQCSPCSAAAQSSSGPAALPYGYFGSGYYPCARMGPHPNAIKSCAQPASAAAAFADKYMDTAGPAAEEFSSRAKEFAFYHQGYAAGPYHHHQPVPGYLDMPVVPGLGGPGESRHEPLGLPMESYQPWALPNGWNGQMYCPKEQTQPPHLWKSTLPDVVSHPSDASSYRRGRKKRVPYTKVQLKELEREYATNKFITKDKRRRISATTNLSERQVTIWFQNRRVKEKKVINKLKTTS

SMILES | composite z-score [1] | composite z-score [2] | z-score [3] | z-score [4] | z-score [5] | z-score [6]
Cc1cc(C)c(C(O)C2C=CC3C(=O)NC(=O)C3N2Nc2ccccn2)c(C)c1 (stereo unspecified) | 0.702 (inactive) | 0.103 | -0.261 | -3.34 (inactive) | 0.321 (inactive) | -0.0098 (inactive)
COc1ccc(C(=O)Nc2cccc(CN3C(=O)[C@@]4(O[C@@H](CC(=O)N5Cc6ccccc6C[C@H]5CO)[C@H]([Si](C)(C)c5ccc(OC)cc5)[C@H]4C)c4ccccc43)c2)cc1 | 1.44 (inactive) | 0.698 | -2.64 | -3.18 (inactive) | -0.0924 (inactive) | 0.071 (inactive)
O=C1O[C@@H](c2ccccc2)[C@@H](c2ccccc2)N2[C@@H](c3ccccc3OCCO)[C@]3(C(=O)Nc4ccc(C#CC5(O)CCCCCC5)cc43)[C@@H](C(=O)NC[C@H](O)c3ccccc3)[C@H]12 | 0.487 (inactive) | 0.76 | -1.96 | -2.71 (inactive) | -0.213 (inactive) | 0.0361 (inactive)
COc1ccc([Si](C)(C)[C@@H]2[C@@H](CC(=O)N3Cc4ccccc4C[C@H]3CO)O[C@]3(C(=O)N(Cc4cccc(N5C(=O)COc6ccccc65)c4)c4ccccc43)[C@H]2C)cc1 | 1.16 (inactive) | 0.778 | -2.79 | -0.616 (inactive) | -0.635 (inactive) | -0.0275 (inactive)
Cc1ccc(S[C@]2(C(=O)NCCCN(C)C)CC(=O)N(C(C)C)[C@@H]2c2ccc(CO)cc2I)cc1 | 0.352 (inactive) | 0.412 | -0.621 | -2.81 (inactive) | 0.535 (inactive) | 0.775 (inactive)
O=C1C2C=CC(C(O)C3CC=CCC3)N(n3cnnc3)C2C(=O)N1Cc1ccccc1 (stereo unspecified) | 0.887 (inactive) | -0.0517 | 0.017 | -3.36 (inactive) | 0.518 (inactive) | -0.603 (inactive)
CCCC[C@H]1OB(O)C[C@H]2C1=C(COc1ccccc1)C[C@H]1C(=O)N(Cc3ccccc3)C(=O)[C@H]12 | -0.0195 (inactive) | -0.0475 | 0.589 | -6.65 (inactive) | 0.0918 (inactive) | 0.206 (inactive)
COCCCNC(=O)[C@@]1(Sc2ccc(C)cc2)CC(=O)N(Cc2ccccc2)[C@@H]1c1ccc(CO)cc1 | -0.496 (inactive) | 0.841 | -0.471 | -2.81 (inactive) | -0.24 (inactive) | -0.283 (inactive)
COCC1C2CC[C@H]3C(OCc4ccc(F)cc4C(F)(F)F)OC[C@]4(C)[C@H]3C2=C(CN4C(=O)OC(C)(C)C)[C@H](C)C1COC (stereo partly specified) | 1.84 (inactive) | 0.761 | -1.06 | -3 (inactive) | -0.43 (inactive) | -0.0765 (inactive)
O=C1C2C=CC(C(O)CCc3ccccc3)N(Nc3ccccc3)C2C(=O)N1c1ccccc1 (stereo unspecified) | 0.792 (inactive) | 0.802 | -0.467 | -3.23 (inactive) | 0.684 (inactive) | 0.448 (inactive)
CC1CC/C=C\[C@H]2OC34C=CCN(CCN5CCOCC5)C(=O)[C@H]3N(CCCCCO)C(=O)[C@@H]4C2C(=O)O1 (stereo partly specified) | -0.173 (inactive) | -1.32 | -0.143 | -5.32 (inactive) | -0.0913 (inactive) | -0.364 (inactive)
CCCCCN1CC=CC23O[C@@H]4C=CCCOC(=O)C4[C@H]2C(=O)N(CCCO)[C@@H]3C1=O (stereo partly specified) | 0.0154 (inactive) | 0.466 | -1.54 | -3.33 (inactive) | -0.299 (inactive) | -0.688 (inactive)
C=CCOC(=O)[C@@H]1[C@H]2C(=O)O[C@H](c3ccccc3)[C@H](c3ccccc3)N2[C@H](c2ccc(OCCOC(=O)[C@H]3C[C@H]4C(=O)N[C@@H](Cc5ccccc5)C(=O)N4[C@H]3c3ccc(O)cc3)cc2)[C@@]12C(=O)Nc1ccc(I)cc12 | 2.09 (inactive) | 0.81 | 0.265 | 6.27 (inactive) | -0.177 (inactive) | -0.343 (inactive)
NC(=O)[C@@]1(CCS(=O)(=O)c2ccccc2)N=C(c2ccc(OCCCO)cc2)O[C@H]1c1ccccc1 | 1.11 (inactive) | 0.863 | -1.9 | -6.86 (inactive) | 0.0218 (inactive) | 0.56 (inactive)
Cn1c2c(c3ccccc31)C(=O)C1NC2C=CC1(C)C(=O)OCc1ccccc1 (stereo unspecified) | -0.605 (inactive) | -0.416 | -0.502 | -3.9 (inactive) | -0.3 (inactive) | -0.512 (inactive)
C=C(C(=O)CC[C@@H](OC(=O)c1cccnc1)c1ccc(OCCO)cc1)C(C)C | 1.15 (inactive) | 0.611 | -0.496 | -3.94 (inactive) | 1.38 (inactive) | 1.36 (inactive)
CN1C(=O)C2C=CC(C(O)C3=C[C@H]4C[C@@H](C3)C4(C)C)N(Nc3ccc([N+](=O)[O-])cc3[N+](=O)[O-])C2C1=O (stereo partly specified) | 0.334 (inactive) | 0.704 | 0.395 | -3.59 (inactive) | -0.21 (inactive) | -0.257 (inactive)
COCCOC(=O)N1C(=O)[C@@]2(c3cc(C#Cc4ccc(OC)cc4)ccc31)[C@H](c1ccc(O)cc1)N1[C@H](c3ccccc3)[C@H](c3ccccc3)OC(=O)[C@H]1[C@@H]2C(=O)N1CCN(c2ncccn2)CC1 | 0.164 (inactive) | 0.596 | -1.86 | -0.821 (inactive) | 0.187 (inactive) | 0.302 (inactive)
OCCCc1cc[n+](Cc2cccc(OC(F)(F)F)c2)cc1 | 0.307 (inactive) | 0.768 | -1.47 | -3.06 (inactive) | -0.284 (inactive) | -0.678 (inactive)
CCCC[C@@H]1C[C@H]1[C@@H](NC(=O)c1ccccc1)c1ccccc1 | -0.33 (inactive) | -0.302 | 0.328 | -1.46 (inactive) | 0.072 (inactive) | -0.0583 (inactive)
O=C(NCc1ccccc1)[C@@H]1c2ccccc2C(=O)N(C2CCCCC2)[C@H]1c1ccc(CO)cc1 | 0.81 (inactive) | 0.732 | -0.667 | -2.81 (inactive) | -0.13 (inactive) | -0.296 (inactive)
C=CC[C@@]1(C(=O)OC)N=C(c2ccc(OCCCO)cc2)O[C@@H]1c1ccccc1CN=[N+]=[N-] | 2.46 (inactive) | 0.611 | -2.39 | -3.73 (inactive) | -1.07 (inactive) | -1.45 (inactive)
Cc1ccc(N2C(=O)c3ccccc3[C@](C)(C(=O)NCCN3CCOCC3)[C@@H]2c2ccc(CO)cc2)nc1 | -0.772 (inactive) | 0.471 | -0.855 | -1.9 (inactive) | -0.217 (inactive) | -0.163 (inactive)
CCCCN1CC=CC23O[C@@H]4/C=C\CCCOC(=O)C4[C@H]2C(=O)N(C(C)CO)[C@@H]3C1=O (stereo partly specified) | 0.502 (inactive) | -0.269 | 0.494 | -4.24 (inactive) | 0.166 (inactive) | 0.711 (inactive)
COc1ccccc1CN1C(=O)c2ccccc2[C@](Cc2ccccc2I)(C(=O)NC2CC2)[C@@H]1c1ccc(CO)cc1 | -0.259 (inactive) | 0.823 | -2.22 | -4.79 (inactive) | -0.145 (inactive) | 0.548 (inactive)
C=C[C@H](C)[C@H](O)c1ccc(OCCO)cc1 | -0.199 (inactive) | -0.143 | -0.996 | -0.499 (inactive) | -0.82 (inactive) | -0.216 (inactive)

Reference: PubChem BioAssay
